STK33 inh: STK33 kinase inhibitors, primary screen, biochemical, luminescence, ADP-Glo, MBP substrate; Serine/threonine-protein kinase 33 (Homo sapiens), Q9BYT3; AID 2322, 2010; inhibition, % at 12.5 µM; 27,000 compounds, 0.44% hits; in the data active = inhibition above about 20%; inconclusive = no clear call, values can overlap the other calls
Target sequence (Q9BYT3 whole entry, looked up): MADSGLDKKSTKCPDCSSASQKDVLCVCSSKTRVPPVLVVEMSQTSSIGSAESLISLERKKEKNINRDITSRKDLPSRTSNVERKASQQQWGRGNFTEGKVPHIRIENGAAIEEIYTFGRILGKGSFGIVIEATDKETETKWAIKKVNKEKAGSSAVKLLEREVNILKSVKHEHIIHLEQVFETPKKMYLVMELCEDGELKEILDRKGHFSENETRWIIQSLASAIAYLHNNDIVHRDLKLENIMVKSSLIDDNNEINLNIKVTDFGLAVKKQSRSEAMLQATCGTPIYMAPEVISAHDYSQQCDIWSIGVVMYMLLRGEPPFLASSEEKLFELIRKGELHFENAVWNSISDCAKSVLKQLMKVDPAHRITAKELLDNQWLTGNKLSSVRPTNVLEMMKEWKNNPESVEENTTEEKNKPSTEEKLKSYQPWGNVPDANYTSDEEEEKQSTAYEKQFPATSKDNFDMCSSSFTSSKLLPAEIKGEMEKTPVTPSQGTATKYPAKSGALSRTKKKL
PD-1 reversal: activators reversing PD-1 mediated T-cell inhibition, primary screen, luminescence, primary human CD4 T cells, PD-L1 beads; activation, % (no concentration beside the values); 29,000 tested, under 10 active; AID 2316, 2010; CellTiter-Glo 96 h; call rule not given here
NOMO-1 viab: NOMO-1 AML cell viability reduction, primary screen, STK33 inhibitor project, CellTiter-Glo luminescence | AID 2330, 2010 | 37,000 compounds, 7.5% hits | NOMO-1 AML viability, 72 h | inhibition, % (no concentration beside the values); in the data active = inhibition above about 80%; inconclusive = no clear call, values can overlap the other calls
Large screens that a line does not name were inactive. This excerpt belongs to a sample that is enriched for hits.

C[C@@H]1CN([C@H](C)CO)C(=O)c2cc(NS(=O)(=O)c3ccc(F)cc3)ccc2O[C@@H]1CN(C)Cc1ccc(-c2ccccc2)cc1	NOMO-1 viab 118 (no result: STK33 inh)
COc1cc([N+](=O)[O-])ccc1NC(=S)NC(=O)COc1ccc(C)cc1	none (no result: PD-1 reversal)
C[C@@H]1CN([C@H](C)CO)C(=O)Cc2cc(NC(=O)Nc3ccc(C(F)(F)F)cc3)ccc2O[C@@H]1CN(C)C	none
C=CCc1ccc(O[C@@H]2O[C@H](CO[C@@H]3O[C@@H](C)[C@H](O)[C@@H](O)[C@H]3O)[C@@H](O)[C@H](O)[C@H]2O)c(O)c1	none
O=C(O)CCSc1nc(-c2ccccc2)c(-c2ccccc2)[nH]1	none (no result: PD-1 reversal)
C[C@@H]1CN([C@H](C)CO)C(=O)Cc2cc(NC(=O)Nc3ccc(C(F)(F)F)cc3)ccc2O[C@H]1CN(C)Cc1ccncc1	none
Cc1cccc(N=Cc2c(O)n(-c3ccccc3)c(=O)c3ccccc23)c1	NOMO-1 viab 91 (no result: STK33 inh)
O=C1C(=O)N(Cc2ccc(Cl)c(Cl)c2)c2ccccc21	NOMO-1 viab 97
COc1ccc(S(=O)(=O)Nc2ccc3c(c2)C(=O)N([C@H](C)CO)C[C@H](C)[C@@H](CN(C)Cc2ccccc2)O3)cc1	none (no result: STK33 inh)
Cc1ccc(NC(=O)COc2ccccc2)c(NC(=O)c2ccccc2I)c1	none (no result: PD-1 reversal)
Cc1ccnc(SCC(=O)c2cccc([N+](=O)[O-])c2)n1	none (no result: PD-1 reversal)
CN(C)CCCC[C@@H]1NC(=O)[C@@H]2C[C@H](C(=O)O)[C@H](c3cccc(OCCO)c3)N2C1=O	none (no result: PD-1 reversal, NOMO-1 viab)
CCOC(=O)CNC(=O)c1cc2nc(-c3ccc(Cl)s3)cc(C(F)(F)F)n2n1	none
OC(CN1CCNCC1)Cn1c2ccc(Br)cc2c2cc(Br)ccc21 (stereo unspecified)	NOMO-1 viab 121
Cc1sc(NC(=O)COc2ccccc2)c(C(N)=O)c1-c1ccccc1	none
CN1CCc2cc(Cl)c(O)cc2[C@@H](c2ccccc2)C1	none (no result: PD-1 reversal)
N#C/C(=N\O)C(=O)c1ccco1	none (no result: STK33 inh)
C[C@H]1CN([C@@H](C)CO)C(=O)c2cc(NS(C)(=O)=O)ccc2O[C@H]1CN(C)Cc1ccc(Cl)c(Cl)c1	none
Cc1cc(Br)c(NC(=O)CSc2nc3ccccc3[nH]2)cc1C	none
CC1CC(=O)C2=C(C1)C1OC1C1(O)C2C(=O)c2cccc(O)c2C1O (stereo unspecified)	none (no result: PD-1 reversal, NOMO-1 viab)
C[C@H](CO)N1C[C@H](C)[C@H](CN(C)Cc2ccc3c(c2)OCO3)Oc2ccc(NC(=O)Nc3ccc(F)cc3)cc2C1=O	NOMO-1 viab 89
C[C@@H]1CN([C@@H](C)CO)C(=O)c2cc(NS(=O)(=O)c3ccc(F)cc3)ccc2O[C@H]1CN(C)Cc1ccc(-c2ccccc2)cc1	NOMO-1 viab 107 (no result: STK33 inh, PD-1 reversal)
COc1cc([C@@H]2c3cc4c(cc3[C@@H](OC3OC5COC(C)OC5C(O)C3O)[C@H]3COC(=O)[C@H]23)OCO4)cc(OC)c1O (stereo partly specified)	NOMO-1 viab 141
Cc1ccc(S(=O)(=O)N(C)C[C@H]2Oc3c(NC(=O)NC4CCCCC4)cccc3C(=O)N([C@@H](C)CO)C[C@H]2C)cc1	none (no result: STK33 inh)
COc1cc([N+](=O)[O-])ccc1NC(=O)CN(C)S(=O)(=O)c1ccc2ccccc2c1	none (no result: PD-1 reversal)
Cc1sc2ncn(CC(=O)Nc3ccc(F)c(Cl)c3)c(=O)c2c1C	none (no result: PD-1 reversal)
Cc1ccc(S(=O)(=O)Nc2ccc3c(c2)CC(=O)N([C@@H](C)CO)C[C@@H](C)[C@@H](CN(C)Cc2ccc(C(F)(F)F)cc2)O3)cc1	NOMO-1 viab 84
C[C@H]1CN([C@@H](C)CO)C(=O)Cc2cc(NS(=O)(=O)c3ccc(Cl)cc3)ccc2O[C@H]1CN(C)Cc1ccc(C(=O)Nc2ccccc2N)cc1	NOMO-1 viab 139 (no result: STK33 inh)
C[C@H](CO)N1C[C@H](C)[C@@H](CN(C)Cc2ccc(C(=O)Nc3ccccc3N)cc2)Oc2c(NC(=O)c3nc4ccccc4s3)cccc2C1=O	NOMO-1 viab 110 (no result: STK33 inh)
COC(=O)CNS(=O)(=O)c1ccccc1[N+](=O)[O-]	NOMO-1 viab 112 (no result: PD-1 reversal)
CCCCC/C=C\C/C=C\CCCCCCCC(=O)OC(CO)CO	none
C[C@H]1CN([C@@H](C)CO)C(=O)Cc2cc(NS(C)(=O)=O)ccc2O[C@@H]1CN(C)Cc1ccc(C(=O)Nc2ccccc2N)cc1	none (no result: STK33 inh)
Cc1ccccc1C1CC(=O)c2c(ccc3ccccc23)N1 (stereo unspecified)	NOMO-1 viab 140 (no result: STK33 inh)
Cc1ccc2ccc(C(Nc3ccccn3)c3ccccc3Cl)c(O)c2n1 (stereo unspecified)	NOMO-1 viab 106
O=C(NCc1c(OC(=O)c2ccccc2[N+](=O)[O-])ccc2ccccc12)c1ccccc1	none (no result: PD-1 reversal, NOMO-1 viab)
C[C@H](CO)N1C[C@H](C)[C@H](CN(C)CC2CCCCC2)Oc2ccc(NS(=O)(=O)c3ccc(F)cc3)cc2CC1=O	NOMO-1 viab 104 (no result: PD-1 reversal)
O=C(Cn1cnc2scc(-c3cccc([N+](=O)[O-])c3)c2c1=O)Nc1cccc(C(F)(F)F)c1	none
CC1OC(OCC2OC(OCC3(C)C(O)CCC4(C)C3CCC3(C)C4CCC4C5=CC(C)(C)CCC5(C(=O)O)CCC43C)C(O)C(O)C2O)C(O)C(O)C1O (stereo unspecified)	none
C[C@H](CO)N1C[C@H](C)[C@H](CN(C)Cc2ccc3c(c2)OCO3)Oc2ccc(NC(=O)Nc3ccc4c(c3)OCO4)cc2C1=O	NOMO-1 viab 93 (no result: STK33 inh)
O=C(CSc1nnc(-c2ccco2)n1-c1ccccc1)c1ccc(F)cc1	none
COc1cccc(C(=O)NC(c2ccccc2OC)c2c(O)ccc3ccccc23)c1 (stereo unspecified)	none
CCOC(=O)c1c(NC(=O)COc2ccccc2Br)sc(C)c1C	none
COc1ccc(OC)c(S(=O)(=O)N(C)CC(=O)N2CCOCC2)c1	none
O=C(Nc1cc(S(=O)(=O)c2ccccc2)cs1)c1ccc(Cl)cc1	NOMO-1 viab 92 (no result: STK33 inh)
CC1(C)Cc2ccccc2C(Nc2nc(-c3ccccc3)cs2)=N1	none (no result: STK33 inh)
O=C(CCCN1C(=O)c2ccccc2C1=O)Nc1ccc(Cl)c(Cl)c1	none
O=C(CSc1nc2ccccc2s1)Nc1ccc(F)c(Cl)c1	none (no result: PD-1 reversal, NOMO-1 viab)
COc1cc(C2OCC3C(c4ccc5c(c4)OCO5)OC(=O)C23)ccc1O (stereo unspecified)	none
O=C1c2ccccc2NC(c2ccccc2)N1N=C1CCCCCC1 (stereo unspecified)	none (no result: STK33 inh)
CC(C)NC(=O)Nc1ccc2c(c1)C(=O)N([C@@H](C)CO)C[C@@H](C)[C@@H](CN(C)Cc1ccc3c(c1)OCO3)O2	none
CCOc1ccc(C)cc1S(=O)(=O)Nc1cccnc1	none
COc1ccc(S(=O)(=O)Nc2ccc3c(c2)C(=O)N([C@@H](C)CO)C[C@@H](C)[C@H](CN(C)Cc2ccc(Oc4ccccc4)cc2)O3)cc1	NOMO-1 viab 108
O=C(CSc1n[nH]c(-c2ccc(Cl)cc2)n1)c1ccc(Br)cc1	none
C[C@@H]1CN([C@H](C)CO)C(=O)c2cccc(NC(=O)C3CCOCC3)c2O[C@@H]1CN(C)Cc1ccc(C(=O)Nc2ccccc2N)cc1	NOMO-1 viab 107 (no result: STK33 inh)

Compound activity (PubChem)
